# The whole screen tested about 420,000 compounds, of which about 50,000 (12%) were called active. About 26% were inconclusive and are not listed. Many of the other results were omitted from the sample, so actives are more common in it than they were. Values without a mark were called inactive. Calls follow the shape of the dose curve; as a rule, active = well fitted inhibition curve with a large enough effect; inconclusive = small, poorly fitted or top-dose-only effect; inactive = flat fitted curve, though single readings scatter.
# Assay: qHTS for Inhibitors of human tyrosyl-DNA phosphodiesterase 1 (TDP1): qHTS in cells in presence of CPT; also: nearly all actives have a fitted effect of over 55% in size
# Conditions: chicken DT40 Tdp1-/-;hTDP1 cells + 20 nM CPT, ATP luminescence, 48 h; series mostly up to 46.2 µM; activity change, negative = growth inhibition: at the top concentration
# Outline: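 Cell growth measured by CellTiter-Glo luminescence after a minimum 48 h, 37 C compound exposure with 20 nM CPT in Tdp1-knockout DT40 cells stably expressing hTDP1, seeded 400/well; qHTS titration format.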
# % is scaled to controls: 0 for no effect and ±100 for the full control effect; potency is read from the fitted curve at half-maximal effect.
Structure (SMILES),"activity change, negative = growth inhibition [%]",Potency
CC(C)C[C@H]1CNC(=S)N1C[C@H]1CCCN1C[C@H](Cc1ccc(O)cc1)N1C[C@H](Cc2ccc(O)cc2)N(CC2CCCCC2)C1=S,,25.9 µM (active)
N#Cc1nc(COc2ccc(-c3ccccc3)cc2)oc1NCc1cccnc1,,6.51 µM (active)
CCc1nc2ccc(C(=O)N3CCN(S(=O)(=O)CC)CC3)cn2c1N(C=O)CCC(C)C,-12.8,
CCOC(=O)N1CCN(C(=O)C2CCN(Cc3ccc(OC)cc3OC)CC2)CC1,-2.83,
Cc1nnc(OCC(=O)NCCC2=CCCCC2)c2ccccc12,3.47,
O=C1NC[C@@H](Cc2ccc(O)cc2)N(CCc2cccc(F)c2)C1=O,-0.54,
O=[N+]([O-])c1ccc(F)cc1Oc1nc(-c2cccnc2)nc2ccccc12,,18.4 µM (active)
COc1ccc(-c2nc3cc([N+](=O)[O-])ccc3o2)cc1OC,27.4,
O=C1C(=O)N(CCCO)C(c2ccccc2)/C1=C(\O)c1ccc(Br)cc1 (configuration not stated),-18.7,
COc1ccc(CNc2nc3c(c(=O)[nH]c(=O)n3C)n2Cc2ccccc2)cc1,-0.57,
COc1ccc(Cn2c(=O)cc(C)[nH]c2=S)cc1,5.33,
NC(=O)CSc1oc(-c2cccs2)nc1S(=O)(=O)c1ccccc1,6.63,
CCOc1cc(C(=O)O)ccc1OCCOc1ccccc1,11.7,
CCc1nnc(SCc2nc(-c3cccc(C)c3)oc2C)c2cc3sc(C)cc3n12,-6.05,
Cc1cccc(C(=O)Nc2ccc(S(=O)(=O)N3CCCCC3c3cccnc3)cc2)c1 (configuration not stated),,23.1 µM (active)
COC(=O)c1sccc1NC(=O)c1ccc(Cl)cc1,-0.881,
COc1ccccc1-c1sc2ccccc2c1-c1ccc(C(C)=O)cc1,-23,
CCCc1cc(=O)oc2c(C)c(OCC(=O)NCc3ccccn3)ccc12,-14.6,
CC1(C(=O)NS(=O)(=O)c2cccs2)CCN1C(=O)Cc1ccc(-c2ccccc2)cc1 (configuration not stated),-5.95,
COc1ccc(CN2CCCC(C(=O)N3CCCCC3)C2)cc1 (configuration not stated),0.895,
COc1ccc(NC(=O)C2Cc3c(-c4ccc5c(c4)OCO5)ccnc3O2)cn1 (configuration not stated),,4.11 µM (active)
Cc1sc(NC(=O)c2ccc3ncsc3c2)c(C(N)=O)c1C,-20.7,
CSc1nc2nc(-c3cccc(C(F)(F)F)c3)ccn2n1,15.5,
O=c1onc(-c2c(F)cccc2F)n1-c1ccccc1Cl,-18.9,
CCc1c(C)nc(N)n2c(SCC(=O)NC3CCCCC3)nnc12,-9.06,
COc1cc(NC(=O)CN2CCN(S(=O)(=O)c3ccc(Br)cc3)CC2)cc(OC)c1,-4.27,

Structure (SMILES),"activity change, negative = growth inhibition [%]",Potency
CC1CCN(C(=S)c2cccc(O)c2)CC1,-12,
COCCNC(=S)N(CCc1c(C)[nH]c2ccc(C)cc12)Cc1cccnc1,-23.2,
COc1ccc(NC(=O)CC(NC(C)c2ccccc2)C(=O)O)cc1 (configuration not stated),7.18,
COc1ccc(-c2nnc(SCc3cccnc3)o2)cc1,-2.9,
CC[C@@H](C)[C@@H](C(=O)N1CCN(C(=O)OC(C)(C)C)CC1)n1cc(CCC(=O)O)nn1,-1.7,
C#CCOCCOCCOCCNc1nc(N2CCN(C(=O)[C@H](CCCCN)n3cc(CCC(=O)O)nn3)CC2)nc(N2CCN(C(=O)[C@H](CCCCN)n3cc(CC(C)O)nn3)CC2)n1 (some centres not stated),-5.59,
N#C/C(=C\c1ccccc1C(F)(F)F)C(=O)Nc1ccccc1F,9.19,
NC(=O)Cn1nc([N+](=O)[O-])nc1Oc1ccc(Br)cc1,-25.2,
CCOc1ccc(N2CC(C(=O)NCCN3C(=O)S/C(=C\c4cccnc4)C3=O)CC2=O)cc1 (configuration not stated),-15,
CC(CN1CCC(n2nccc2NC(=O)C2CCCC2)CC1)c1ccccc1 (configuration not stated),7.53,
COc1cc(OC)cc(C2=Cc3ccccc3C(CC(=O)c3ccco3)N2c2ccc(-c3cnc(OC)nc3)cc2)c1 (configuration not stated),-28.8,
COc1ccc(F)cc1S(=O)(=O)NCC(c1ccc2c(c1)OCO2)N1CCN(C)CC1 (configuration not stated),-29,
O=c1cc(CSc2ncn[nH]2)[nH]c2ccc(F)cc12,-18.6,
CC(C)(C)OC(=O)N(Cc1ccco1)S(=O)(=O)c1ccccc1Br,-14,
CCOC(=O)c1c(C)[nH]c2c1-c1ccccc1C(=O)C2=O,,0.517 µM (active)
CC1CCCC(NC(=O)COC(=O)c2ccccc2C(=O)N(C)C2CCCCC2)C1C (configuration not stated),,23.1 µM (active)
CC(C)(C)SCCSC1=CC(=O)CC(c2ccccc2)C1 (configuration not stated),-1.27,
COc1ccc2[nH]c(=O)c(CNc3ccc(C)c(C)c3)cc2c1,,4.11 µM (active)
O=C(Nc1ccccc1)/C(=C\c1ccco1)NC(=O)c1ccco1,-12.4,
Cc1cn([C@H]2C[C@H](O)[C@@H](/C=C/C(=O)NCCCc3ccccc3)O2)c(=O)[nH]c1=O,9.83,
CCOC(=O)c1ccccc1NS(=O)(=O)c1c(C)nc2sccn2c1=O,-6.93,
CSc1ncc(Cl)c(C(=O)Nc2ccc(S(=O)(=O)N3CCCC(C)C3)cc2)n1 (configuration not stated),,8.2 µM (active)
C[C@H]1Cn2cnc(C(=O)N[C@@H](Cc3c[nH]c4ccccc34)C(=O)OC(C)(C)C)c2C(=O)N1,0.235,
CCN1CCN(Cc2nc3c(c(=O)n(C)c(=O)n3C)n2CC(=O)c2ccccc2)CC1,-4.17,
COc1cc(OC)c(NC(=O)c2nc(-c3ccncc3)no2)cc1Cl,-17.3,
Fc1ccc2[nH]c3c(N4CCN(Cc5ccc6c(c5)OCO6)CC4)ncnc3c2c1,,2.31 µM (active)
